# Bioassay records: PubChem BioAssay, National Center for Advancing Translational Sciences (NCATS)
# SARS PLP yeast – blocks SARS-CoV papain-like protease in a yeast assay; S. cerevisiae expressing SARS-CoV PLpro, growth rescue; Potency, µM (titrated, usually from 32.9 µM), inactives show at the top dose activity, positive = growth rescue, usual class: activators; 330,000 compounds, 0.19% hits; calls by dose curve; also: 0% is about no effect; nearly all actives have a fitted effect of over 55% in size
# Sm TGR block – blocks Schistosoma mansoni thioredoxin glutathione reductase; 360,000 compounds, 3% hits; purified TGR, DTNB reduction, TNB absorbance 405 nm; Potency, µM (highest dose often 114 µM), without a hit: at the highest dose activity change, negative = inhibition, usual class: inhibitors; AID 485364; Q962Y6; also: % is scaled to controls: 0 for no effect and ±100 for the full control effect; nearly all actives have a fitted effect of over 60% in size
#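 First, TGR (20 nM dispensed) and NADPH were mixed with compound. Second, a 15 min room-temperature incubation followed. Third, further NADPH and then DTNB were added to start the reaction. Finally, TNB absorbance was monitored kinetically.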
# Pf growth 48h – P. falciparum growth inhibition at 48 hours (one generation). Potency, µM (series often up to 28.7 µM), for the others: at the highest dose activity change, negative = inhibition, actives largely listed as inhibitors. 310,000 compounds, 5.9% hits. AID 504832. P. falciparum luciferase growth in erythrocytes, 48 h; also: % is scaled to controls: 0 for no effect and ±100 for the full control effect
#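 Luciferase-expressing parasites in RBCs, 2% Hct / 0.1% parasitemia final; RPMI 1640 + 0.5% Albumax; 37 C, 5% CO2, one generation; luminescence read-out, lower signal = inhibition.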
# Pf growth 96h – P. falciparum growth inhibition at 96 hour, primary screen for plastid delayed-death inhibitors; P. falciparum luciferase reporter growth, 96 h; Potency, µM (highest dose often 28.7 µM), for the others: top-dose activity change, negative = inhibition, hits mostly inhibitors; 320,000 compounds, 6.9% hits; AID 504834; also: % is scaled to controls: 0 for no effect and ±100 for the full control effect
#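 Luminescence readout: decreased luciferase signal marks inhibited growth of reporter-expressing P. falciparum in infected red cells (2% hematocrit, 0.05% parasitemia final), exposed to compound two generations (96 h, 37 C, 5% CO2).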
# The depositor's hits bear a star; i = inactive; ? = inconclusive; / = no result shown. In the library only some 12% were active in any assay of this set; here they are far more common. Unless noted, calls follow the shape of the dose curve; as a rule, active = well fitted curve in the direction sought with a large enough effect; inconclusive = small, poorly fitted or top-dose-only effect, or another doubt; inactive = no such curve, though single readings can be large; an effect the other way counts as inactive or inconclusive. Potency is read from the fitted curve at half-maximal effect.
SMILES,SARS PLP yeast,Sm TGR block,Pf growth 48h,Pf growth 96h
O=C1C=C(Nc2ccccc2)C(=O)c2ccccc21,-19%,-2%,?,2.3µM*
COC(=O)c1ccc2c(=O)n(Cc3ccco3)c(SCC(=O)Nc3ccc(C)c(Cl)c3)nc2c1,-1%,-17%,?,/
CCc1cc(=O)oc2cc(C)cc(OCC(=O)NCc3ccccn3)c12,3%,-2%,-28%,?
Cc1ccc(NC(=O)CN(C)C(=O)C(Sc2ccccc2)c2ccccc2)cc1 (stereo not drawn),0%,-2%,?,?
OC(CNCc1ccco1)COc1ccccc1 (stereo not drawn),1%,0%,5%,-1%
CC(=O)N(Cc1ccccc1)c1ncc2c(n1)c(=O)c(C#N)c1ccccn12,-1%,45µM*,?,/
OC(CNCCc1ccc(C(F)(F)F)cc1)COc1cccc2ccccc12 (stereo not drawn),-28%,1%,7.4µM*,6.6µM*
CCOC(=O)c1sc(=S)n(-c2ccccc2Cl)c1SC,-22%,-8%,13µM*,2.6µM*
CN(C)CCCNC(=S)NCC(c1ccc(Cl)cc1Cl)c1c[nH]c2ccccc12 (stereo not drawn),-3%,5%,?,2.1µM*
CN(C(=O)CSc1cn(CC(=O)N2CCCC2)c2ccccc12)c1ccccc1,/,5%,/,/
Cc1ccccc1NC(=S)NNc1ncc(C(F)(F)F)cc1Cl,13%,-4%,/,-102%
O=S(=O)(c1ccc(Br)cc1)c1nc(-c2cccs2)oc1SCc1ccccc1F,/,4%,/,/
Cn1nccc1C(=O)OCC(=O)Nc1ccccc1Cl,5%,-7%,3%,?
COC(=O)C1=C(N)OC(C)=C(C(C)=O)C12C(=O)N(C)c1ccccc12 (stereo not drawn),1%,16%,6%,8.3µM*
Cc1ccc(Nc2nc(N)c([N+](=O)[O-])c(N3CCOCC3)n2)cc1,-5%,7%,-18%,?
O=C(c1ccc2[nH]c(=O)c(=O)[nH]c2c1)N1CCc2ccccc21,?,-4%,23%,22%
Clc1ccc(-c2csc(Nc3ccccc3)[n+]2Cc2ccco2)c(Cl)c1,-14%,?,12µM*,?
CC(=O)N(c1ccccc1)c1nc(C)cc(C)c1C#N,12%,-13%,-2%,3%
COCCCn1cc(C(=O)c2cc(Br)ccc2O)cc(C#N)c1=O,0%,-25%,?,9.3µM*
CCC(C)c1ccc(NC(=O)COc2c(F)c(F)c(C(F)(F)F)c(F)c2F)cc1 (stereo not drawn),-41%,-3%,8%,2.1µM*
COc1ccc(N2CCN(C(=O)COc3ccc4ccccc4c3)CC2)cc1,4%,10%,4%,9.3µM*
CC1(C)Cc2c(cnn2-c2ccccc2)C(NC(=O)C2(C(N)=O)CC2)C1 (stereo not drawn),11%,12%,9.3µM*,-7%
CC(Nc1nc(-c2cccnc2)nc2ccccc12)c1ccc(F)cc1 (stereo not drawn),-66%,2%,4.7µM*,6.6µM*
CC(=O)c1c(C)[nH]c(C(=O)OCC(=O)NCCC2=CCCCC2)c1C,-1%,-8%,13µM*,?
COc1cccc(-c2nc(NCc3cccnc3)c3ccccc3n2)c1O,1%,-16%,12µM*,?
SMILES,SARS PLP yeast,Sm TGR block,Pf growth 48h,Pf growth 96h
COc1ccc(Cn2c(-c3ccc(C)cc3)nc3c(c(=O)c4ccccc4n3C)c2=O)cc1,-5%,-9%,13µM*,?
O=C(O)CCn1cc(/C=C2\SC(=S)NC2=O)c(-c2ccccc2)n1,0%,-9%,3%,2%
C=CC1=C(C(=O)O)N2C(=O)C(NC(=O)Cc3ccccc3)C2SC1 (stereo not drawn),2%,10µM*,8%,/
C=CCn1c2ccccc2c(=O)c2cc(C#CC[C@@H](C)O)ccc21,4%,50µM*,0%,?
COc1ccc(C(=S)N2CCOCC2)cc1OC(=O)c1cc([N+](=O)[O-])c(C)c([N+](=O)[O-])c1,2%,0%,10%,21%
CN1CCN(C(=O)Nc2ccccc2)CC1,0%,/,9%,-11%
CC1CCN(CCc2nc3cc(NC(=O)Nc4ccccc4)ccc3n2C)CC1,-7%,0%,6.6µM*,?
CCCc1cc(C(=O)Nc2cc(C)ccc2O)no1,-10%,-2%,-25%,16%
CNC(=O)Nc1cccc(C(F)(F)F)c1,-82%,-1%,3%,/
c1ccc2c(-c3ccncc3)c[nH]c2c1,-8%,-27%,?,/
Cc1ccc(C(c2nnnn2C(C)(C)C)N(Cc2ccco2)Cc2cccs2)cc1 (stereo not drawn),-5%,3%,13µM*,/
COc1cccc2oc3cc(C#CC4(O)CCCCC4)ccc3c(=O)c12,-19%,-28%,330%,i
CN(C)CCNc1c2c(c(C#N)c3nc4ccccc4n13)CCCC2,-11%,-12%,?,?
O=C(C[n+]1ccn(CCCNP2(=O)C=C(c3ccccc3)OC(c3ccccc3)=C2)c1)c1cccs1,-2%,4%,?,?
CSc1ccccc1C(=O)C1CCCN(Cc2cccc(C)n2)C1 (stereo not drawn),-1%,0%,?,-5%
Cc1ccc(/C=C/c2onc(C)c2S(=O)(=O)N2CCC(C(=O)N3CCN(c4ccccc4F)CC3)CC2)cc1,/,9%,/,/
CCC(C)[C@H](NC(=O)C1CC(=O)N(c2ccc(OC)cc2)C1)C(=O)NC1CCCC1 (stereo partly drawn),-3%,7%,14%,?
Cc1ccccc1N1C(=O)NC(=O)/C(=C/c2ccc(N3CCOCC3)o2)C1=O,0%,22µM*,2%,-6%
O=C(NCCS(=O)(=O)N1CCN(c2ccccc2)CC1)C(c1ccccc1)c1ccccc1,/,1%,/,/
CCCOc1ccc(C2C(=O)N(C3CCCCCC3)CC(=O)N2CCCOCC)cc1OC (stereo not drawn),/,4%,/,/
Cc1nn2c(NCc3cccnc3)c3c(nc2c1-c1ccccc1)CCC3,-2%,-29%,?,1.5µM*
COc1cc2nc(NCc3ccccc3)n3nc(-c4ccccc4)nc3c2cc1OC,/,6%,/,/
CCc1ccc(C2=Nn3c(nnc3-c3cccs3)SC2)cc1,-10%,-12%,2.1µM*,1.9µM*
COC(=O)c1cc(Br)ccc1NC(=O)CCNC(=O)c1ccco1,-4%,0%,14%,12%
